Source: PubChem BioAssay
HCV inhibitor: qHTS Assay for Inhibitors of Hepatitis C Virus (HCV). 340,000 tested, 3.4% active. Huh7.5.1 HCVcc-Cre infection, luciferase reporter, 44 h. Potency, µM (top dose mostly 41.8 µM), without a hit: at the highest dose activity change, negative = inhibition, hits mostly inhibitors
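Seed cells (1,000/well) for 4 h; treat with compound and infect with HCVcc-Cre, moi about 0.5. Incubate 44 h, then detect luciferase activity.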
Pf growth 96h: Primary qHTS for delayed death inhibitors of the malarial parasite plastid, 96 hour incubation. Potency, µM (series often up to 28.7 µM), without a hit: top-dose activity change, negative = inhibition, hits mostly inhibitors. P. falciparum luciferase reporter growth, 96 h. AID 504834, 2011. 320,000 tested, 6.9% active
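Cell-based qHTS: luciferase-tagged P. falciparum in erythrocytes (2% hematocrit, 0.05% parasitemia final) incubated with compounds for 96 hours, 37 C, 5% CO2; luciferase detection reagent then added and luminescence measured.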
Pf growth 48h: Primary qHTS for delayed death inhibitors of the malarial parasite plastid, 48 hour incubation | 310,000 tested, 5.9% active | P. falciparum luciferase growth in erythrocytes, 48 h | Potency, µM (highest dose often 28.7 µM), inactives show at the top dose activity change, negative = inhibition, actives largely listed as inhibitors
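Growth was read as firefly luciferase luminescence after a 48 h, 37 C, 5% CO2 exposure of compounds to reporter-bearing P. falciparum cultures (0.1% parasitemia, 2% hematocrit final) in Albumax-supplemented RPMI 1640.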
AMA1 RON2 block: qHTS for Inhibitors of AMA1-RON; Towards Development of Antimalarial Drug Lead: Primary Screen; Potency, µM (series often up to 58.2 µM), for the others: at the highest dose activity change, negative = inhibition, most hits filed as inhibitors; Plasmodium falciparum AMA1 (3D7) - RON2 peptide interaction; 360,000 tested, 0.2% active; AlphaScreen AMA1-biotinylated RON2 peptide binding;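 also: 0% = vehicle wells and -100% = peptide control; nearly all actives have a fitted effect of over 45% in size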
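AMA1 (3D7) with his tag at 25 nM final met compounds first, then biotinylated RON2 peptide at 25 nM; detection used donor plus acceptor beads, 10 µg/mL apiece, read by AlphaScreen after 30 min at room temperature.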
The depositor's hits bear a star; i = inactive; ? = inconclusive; . = no result shown; [ ] = remark or other dose. Most compounds without a hit are left out; they make up all but 11% or so of the library. Calls follow the shape of the dose curve; as a rule, active = well fitted curve in the direction sought with a large enough effect; inconclusive = small, poorly fitted or top-dose-only effect, or another doubt; inactive = no such curve, though single readings can be large; an effect the other way counts as inactive or inconclusive. Unless noted, % is scaled to controls: 0 for no effect and ±100 for the full control effect; potency is read from the fitted curve at half-maximal effect.

SMILES | HCV inhibitor | Pf growth 96h | Pf growth 48h | AMA1 RON2 block
Cc1ccc(NC(=O)C2(c3ccc([N+](=O)[O-])cc3)CCCC2)cc1 | ? | -3% | 2.6µM* | -13%
CN(C)c1ncnc2c1ncn2[C@H]1CN(Cc2cccnc2)C[C@@H](CO)O1 | . | . | . | -4%
CCCC[n+]1c2ccccc2cc2ccccc21 | 6.3µM* | 0% | ? | 0%
CCN(CC)CCCNC(=O)CSc1nc2c(c(C(F)(F)F)n1)CCc1ccccc1-2 | 16µM* | 12% | ? | -10%
COc1cc(OC)cc(C(=O)NNS(=O)(=O)c2ccc(F)cc2)c1 | 7% | ? | 0% | 6%
CCc1ccn2cc(-c3cc(-c4ccccc4)no3)nc2c1 | 10µM* | -7% | -83% | -8%
O=C(CN1CCN(c2ccccc2O)CC1)Nc1ccc([N+](=O)[O-])cc1Br | ? | ? | ? | -12%
CCSc1ccc([C@@H]2[C@H]3C(=O)N(CC)C(=O)[C@H]3[C@]3(C(=O)OC)CCCCN23)cc1OC | -1% | . | . | -18%
CC(=O)c1ccc(NC(=O)CNc2cc(S(=O)(=O)N3CCOCC3)ccc2N2CCCC2)cc1 | ? | ? | ? | -9%
CC(C)NC(=O)N(C)C[C@H]1Oc2ccc(NS(=O)(=O)c3ccc(F)cc3)cc2C(=O)N([C@H](C)CO)C[C@@H]1C | 20% | . | . | 6%
O=C(NCc1ccco1)C1CCCN(S(=O)(=O)c2cc(Cl)ccc2Cl)C1 (stereo unspecified) | ? | 20% | -9% | 5%
OC(CNCc1ccccc1)(c1ccccc1)c1ccccc1 | 0% | 8.3µM* | 13µM* | -1%
N#Cc1cc(C(=O)c2cc(Cl)ccc2O)cn(-c2ccccc2)c1=O | 10% | 1.9µM* | 9.3µM* | -14%
CC(=O)N1CCc2cc(S(=O)(=O)NCCC3=CCCCC3)ccc21 | ? | . | . | -3%
COC(=O)c1cn(NC(=O)c2ccc([N+](=O)[O-])cc2Cl)c(=O)c2ccccc12 | -2% | -15% | -10% | -7%
Cc1cc(C)cc(OCCn2nnc3ccccc32)c1 | -16% | ? | 51% | 5%
COc1cc(Cl)c(NS(=O)(=O)c2ccc(-c3ccc(=O)[nH]n3)o2)c(OC)c1 | 2% | 56% | 18% | -9%
CC(C)c1ccc(C(=O)CSc2n[nH]c(-c3ccncc3)n2)cc1 | -24% | 2.6µM* | . | 11%
C/C(=N/O)c1cccc(N2Cc3ccccc3C2)c1 | ? | ? | 13µM* | -3%
O=C(Nc1ccccc1C(=O)Nc1ccc(Br)cn1)c1ccccc1Cl | 13µM* | ? | ? | -2%
CC1CCCC(C)N1C(=O)c1ccccc1Nc1ccc(SC(F)F)cc1 (stereo unspecified) | 2.8µM* | 13µM* | ? | -7%
O=S(=O)(c1ccc(Br)c2nsnc12)N1CCOCC1 | -26% | 9.3µM* | -17% | 2%
COc1ccc2c(c1)C(C)=CC(C)(C)N2C(=O)CSc1nnc(-c2ccc(C)cc2)o1 | ? | -2% | 9.3µM* | -10%
CCO[C@@H]1OC(C(=O)N2CCN(Cc3ccccc3)CC2)=C[C@H](c2ccccc2)[C@H]1CCCO | -20% | ? | ? | 6%
CC[C@]12c3[nH]c4ccccc4c3CCN1C(=O)C(CC(=O)NCc1cccc(C(F)(F)F)c1)C[C@@H]2C(=O)N1CCN(C(=O)C2CC2)CC1 (stereo partly specified) | ? | . | . | -11%
SMILES | HCV inhibitor | Pf growth 96h | Pf growth 48h | AMA1 RON2 block
COc1ccccc1/C=C1\CCCC2=C1Nc1nnnn1C2c1ccccc1OC (stereo unspecified) | ? | -20% | ? | -7%
Brc1ccc(CNc2cc3c(cc2Br)OCCO3)cc1 | -5% | -6% | 14% | 13µM*
CC1(C)N([O-])C(c2ccccc2)=C[N+](=O)C1(C)C | 6% | 23% | -5% | 3%
O=C(NCc1ccccc1)C(C1CC1)n1c(CSCCOc2ccccc2)nc2ccccc21 (stereo unspecified) | . | . | . | -15%
CC(=O)c1ccc(NC(=O)C(C)OC(=O)C2CCN(c3ccc(C(F)(F)F)cn3)CC2)cc1 (stereo unspecified) | ? | -4% | ? | 17%
CC1=C(C(=O)Nc2cccnc2)C(c2cccnc2)n2nc(-c3cccs3)nc2N1 (stereo unspecified) | -7% | 9.3µM* | 0% | -3%
O=C(NC1CCCCC1)N1CCCC(c2nc3ccccc3[nH]2)C1 (stereo unspecified) | ? | 1.5µM* | -15% | 3%
COc1ccc(NC(=O)CN(c2ccc(C)cc2)S(=O)(=O)c2c(C)nn(C)c2C)cc1 | -13% | -2% | ? | 1%
CCN1CCN(c2ncnc3scc(-c4ccc(OC)cc4)c23)CC1 | -16% | 14% | -1%[0.00184 µM] | -13%
Cc1cc(C=O)c(C)n1-c1ccc(N2CCOCC2)c([N+](=O)[O-])c1 | 11% | 5% | -11% | -7%
COc1ccc(CCNC(=O)c2ccc(N(C)S(=O)(=O)c3ccccc3)cc2)cc1 | ? | ? | 2.1µM* | -3%
CCOc1ccc(Cl)cc1-c1cc(C(=O)NCc2cccc(C(F)(F)F)c2)[nH]n1 | . | . | . | 26%
CC(=O)NC(CC(=O)N(Cc1ccccc1)c1ccc(C)cc1)c1ccccc1 (stereo unspecified) | . | 13µM* | ? | 11%
CCN(CC(=O)Nc1c(Cl)cccc1Cl)C(=O)C1CCN(c2ncnc3sc(C)c(C)c23)CC1 | 13% | -24% | ? | 14%
COc1ccc(OC)c(/C=C/c2ccc3cccc(O)c3n2)c1 | . | 39% | 4.1µM* | .
CCOc1ccc(NC(=O)CN2C(=O)COc3ccc(S(=O)(=O)N4CCCCC4)cc32)cc1 | ? | 0% | ? | -12%
Cc1ccc(-c2c(C)sc3nc(CN4CCN(CC(=O)NC5CC5)CC4)[nH]c(=O)c23)cc1 | -1% | ? | 10µM* | 36%
Cc1nc(SCc2cccc(F)c2)c2oc3ccccc3c2n1 | -11% | ? | 10µM* | 24%
O=[N+]([O-])c1ccc(/C=N/Nc2nc(N3CCCCCC3)nc(N3CCCCCC3)n2)o1 | ? | ? | 5.2µM* | -18%
Cc1ccc(S(=O)(=O)N2CCCC2CNC(=O)C(=O)NC2CC2)cc1 (stereo unspecified) | 13% | ? | -2% | -18%
CCOC(=O)C1CCN(c2ncnc3c2oc2ccccc23)CC1 | -25% | 12µM* | 14% | -3%
C=CCc1c(C)nc(C)nc1N/N=C/c1ccc(F)cc1 | 9% | -4% | . | 2%
CS(=O)(=O)c1ccc(Cl)c(NC(=O)COC(=O)C23CC4CC(CC(C4)C2)C3)c1 | -5% | 8.3µM* | 5.2µM* | 4%
C=CCOc1cccc(/C=N/NC(=O)CN2CCCCC2)c1 | 3% | 22% | 26% | 1%
COc1cc([N+](=O)[O-])ccc1NC(=O)CSc1nc2ccccc2n1-c1ccccc1 | 1% | 10µM* | 8.3µM* | .
CN(C(=O)CSc1nc(O)cc(=O)n1C1CCCC1)c1ccccc1 | 0% | 1.7µM* | ? | -18%
